# From PubChem BioAssay
# Sampled rows, rich in hits. Any-hit rate of the full collection: about 3.2%.
# VACV mCherry inh: vaccinia inhibition (mCherry reporter) | Vaccinia virus mCherry reporter infection, fluorescence | Potency, µM (doses to about 36.5 µM), hits mostly inhibitors | 0.63% of 310,000 active | AID 720579; calls by dose curve; tested in A549 cells; note: nearly all actives have a fitted effect of over 35% in size
# Lassa entry inh: Lassa virus entry inhibition; Lassa virus pseudotype entry inhibition, cell reporter; Potency, µM (highest dose often 37.9 µM), most hits filed as inhibitors; 1.2% of 300,000 active; calls by dose curve; tested in HEK293 cells; note: nearly all actives have a fitted effect of over 50% in size
# MARV entry inh: blocks Marburg virus binding to or entry into cells. Marburg virus pseudotyped entry inhibition, cell reporter. Potency, µM (top dose mostly 37.8 µM), usual class: inhibitors. 1.8% of 300,000 active. AID 540276; calls by dose curve; tested in HEK293 cells
# Vaccinia Venus: inhibitors of vaccinia virus (Venus reporter). Vaccinia virus Venus reporter expression, fluorescence. Potency, µM (highest dose often 36.5 µM), actives largely listed as inhibitors. 0.46% of 330,000 active; calls by dose curve; tested in A549 cells; note: nearly all actives have a fitted effect of over 30% in size
# FMDV antiviral: antivirals against foot and mouth disease virus; 1.2% of 410,000 active; FMDV antiviral cell-based qHTS; Potency, µM (highest dose often 57.9 µM), most hits filed as inhibitors; calls by dose curve; tested in HEK293T cells; note: read-out not given here; nearly all actives have a fitted effect of over 45% in size
# Numbers stand for hits; – = inactive; ? = inconclusive; · = no result shown; [ ] = remark or other dose.
SMILES,VACV mCherry inh,Lassa entry inh,MARV entry inh,Vaccinia Venus,FMDV antiviral
COc1ccc(N2C(=O)CCSC23C(=O)N(Cc2ccc(F)cc2)c2ccccc23)cc1 (configuration not stated),11µM,?,·,?,–
CCc1ccc(OCC(=O)O/N=C(\N)c2ccccn2)cc1,·,·,–,·,–
Brc1ccc2c(ccc[n+]2CCc2ccccc2)c1,–,·,·,–,·
CC(C(=O)NC1CCCCCC1)N(c1ccccc1)S(C)(=O)=O (configuration not stated),–,–,8.2µM,–,–
CS(=O)(=O)c1cccc(-c2nnc(NC(=O)c3ccc4ncsc4c3)o2)c1,–,–,–,–,–
CCC(N)C(O)c1ccc(O)c(O)c1 (configuration not stated),–,·,·,–,–
CCOC(=O)c1ccc(NC(=O)C(C)Sc2nc(=O)cc(N)n2CCc2ccccc2)cc1 (configuration not stated),–,–,5µM,–,–
O=[N+]([O-])c1ccc(-c2ccc(/C=N/Nc3nc(NCc4ccccc4)nc(N4CCOCC4)n3)o2)cc1,–,–,10µM,–,–
COP(=O)(OC)c1ccc(NCc2cc(O)ccc2O)cc1,–,–,4.47µM,–,–
CN1CC=C2C(C#N)=C(N)C(C#N)(C#N)[C@H](c3ccncc3)[C@H]2C1,·,·,–,·,·
CCN1CCN(c2cc(C)c3cc(NC(=O)c4cccc(Cl)c4)ccc3n2)CC1,–[7.34 µM],?,?,–[7.34 µM],–
CCOCc1cc(CN2CCN(c3cccc(C(F)(F)F)c3)CC2)c(O)c2ncccc12,?,?,?,–[7.34 µM],?
C[C@H]1[C@@H](C(=O)N2CCCC2)CC(=NOCc2ccccc2)C(=NOCc2ccccc2)C[C@H]1c1ccccc1,·,?,–,·,·
CC1(C)NCCN2C(=O)CS[C@H]21,·,·,–,·,·
CC(C)(C)c1nc(N2CCN(C(=O)c3ccco3)CC2)c2nnn(Cc3ccccc3)c2n1,·,25.9µM,?,·,28.2µM
Nc1c2ccccc2nc2ccccc12,?,?,?,10µM,?
COc1ccc(NS(=O)(=O)c2ccc3c(c2)CC(C)N3C(C)=O)c(OC)c1 (configuration not stated),–,–,·,–,–
COc1ccc(NC(=O)CCc2nnc3n(Cc4ccccc4Cl)c(=O)c4ccccc4n23)cc1,–,·,–,–,–
Cc1ccc([N+](=O)[O-])cc1N=Nc1c(C)[nH]n(C(N)=S)c1=O,·,·,·,·,–
COC(=O)C(Cc1c[nH]c2ccccc12)NC(=O)c1cc(-c2ccc(OC)c(OC)c2)oc1C (configuration not stated),–,10µM,?,–,–
Cn1cnc(C(=O)NCc2ccc(CNC(=O)OC(C)(C)C)cc2)c1C(=O)NCc1ccc(CNC(=O)OC(C)(C)C)cc1,?,·,·,?,16µM
O=C(C1COc2ccccc2O1)N1CCN(c2nc3ccc(F)cc3s2)CC1 (configuration not stated),–,–,·,–,–
Cc1ccc(NC(=O)c2cc3c([nH]c2=O)CC(C)(C)CC3=O)cc1,–,·,·,–,·
CC(=O)c1cccc(NC(=O)C2Cc3c(-c4cccc(C(C)=O)c4)ccnc3O2)c1 (configuration not stated),–,·,·,–,22.4µM
Cc1ccc(C(=O)O/N=C(\N)c2ccccn2)cc1C,–,?,0.708µM,–,–
SMILES,VACV mCherry inh,Lassa entry inh,MARV entry inh,Vaccinia Venus,FMDV antiviral
COC(=O)CC1N(S(=O)(=O)c2ccc(C)cc2)c2ccccc2C1(C(=O)OC)C(=O)OC (configuration not stated),–,·,·,–,–
CCCC(=O)Nc1nnc(S(=O)(=O)N(CC)c2ccc(OC)cc2)s1,–,–,–,–,–
CCN(CC)c1nc(-c2ccccn2)nc(-c2ccccc2)c1C#N,?,?,6.3µM,?,?
CNc1ccccc1C(C)(C)c1cc(-c2cccc([N+](=O)[O-])c2)no1,?,?,4.5µM,–,–
Cc1cc(Sc2ncnc(N)c2[N+](=O)[O-])ncn1,–,11µM,?,–,20µM
O=C(Nc1sc2c(c1C(=O)O)CCCC2)c1cccs1,·,?,9.2µM,·,–
COc1ccc(C(=O)NCCn2cc(SCc3ccc(C(F)(F)F)cc3)c3ccccc32)cc1OC,?,–,?,?,22µM
CN(CC(=O)Nc1ccccc1Br)C(=O)c1cc(S(=O)(=O)N(C)C)ccc1N1CCCC1,–,–,–,–,–
C/C(=N/Nc1ccnc2cc(Cl)ccc12)c1ccc(N)cc1,8.91µM,·,·,?,–
Cc1cccc(C)c1NC(=O)c1nc(S(=O)(=O)Cc2ccccc2)ncc1Cl,–,?,11.2µM,–,28.2µM
Cc1ccccc1COn1nnc2ccc(S(=O)(=O)N3CCOCC3)cc21,4.47µM,–,–,7.94µM,?
CC1(c2ccc3ccccc3c2)NC(=O)N(CC(=O)Nc2cccc(S(=O)(=O)N3CCOCC3)c2)C1=O (configuration not stated),–,–,?,–,35µM
COc1ccc(Nc2nc(NC(C)(C)C)nc(N3CCOCC3)n2)c(OC)c1,·,–,13µM,·,–
O=C(Cc1nc2ccccc2[nH]1)N1CCC(n2c(C3CCC3)nc3cccnc32)CC1,–,·,·,–,–
Cc1c(C(=O)N(C)Cc2cccc(F)c2)oc2c(Cl)cccc12,–,?,?,–,7.08µM
CC(=O)OC(C)(C)/C=C/C(=O)[C@](C)(O)C1[C@H](O)C[C@@]2(C)C3CC=C4C(C[C@H](O)C(=O)C4(C)C)[C@]3(C)C(=O)C[C@]12C (some centres not stated),0.5µM,·,·,2.5µM,28µM
CC(=O)Nc1ccc(NC(=O)c2c(C)nn(Cc3ccccc3Cl)c2C)cc1,–,–,?,–,–
Cc1ccc(NC(=O)c2nc(S(=O)(=O)Cc3ccccc3)ncc2Cl)cc1,–,–,?,?,28.2µM
COCc1c(C(=O)NCC2CCCN(C)C2)cnn1-c1ncc2c(n1)-c1ccccc1CCC2 (configuration not stated),–,·,·,–,–
CCC(=O)n1nc(NCc2ccc(OC)c(OC)c2)nc1NCc1ccc(OC)c(OC)c1,·,–,–,?,18µM
CCOC(=O)C1(C)C=C(Nc2cccc(C(=O)O)c2)C(=O)N1c1ccccc1 (configuration not stated),–,–,?,–,–
CCOC(=O)c1c(-c2ccc(OC)cc2)oc2ccc(OC(=O)N(C)C)cc12,·,?,18µM,·,?
CCOC(=O)C1CCCN(C(=O)Cn2c(=O)cc(C)c3c(C)nn(C)c32)C1 (configuration not stated),–,–,·,–,?
Fc1ccccc1SCc1nnc(-c2ccccc2Br)o1,–,?,5.01µM,–,–
Cc1cc(C=C2C(=O)NC(=O)NC2=O)c(C)n1-c1cccnc1,–,–,–,–,–
COc1ccc(C2CC(=O)c3cnn(-c4nc(C)cc(C)n4)c3C2)cc1OC (configuration not stated),–,–,–,–,–
O=C(CSc1n[nH]c(-c2ccccn2)n1)Nc1ccc(Cl)cc1,7.9µM,?,?,–,–
Nc1ccc2ccccc2c1C(=O)c1ccccc1,?,–,–,–,–
Cc1ccc(C)c(OCCn2cc(C(=O)O)c3ccccc32)c1,–,–,–,–,–
Cc1ccc(C(=O)Nc2ccccc2C(=O)Nc2ccccn2)cc1Cl,–,–,13µM,–,–
